Results filed as inconclusive are left out. Activity calls are given as the source filed them. Unless noted, calls follow the shape of the full dose curve.
What was measured:
[1] = Nuclear factor erythroid 2-related factor 2/antioxidant responsive element (Nrf2/ARE) small molecule agonists: qHTS cell viability counter screen in human keratinocytes (AID 1919968; active = well fitted curve in the direction sought with a large enough effect in the repeat runs; an effect the other way counts as inactive or inconclusive; also: nearly all actives have a fitted effect of over 55% in size; also: potency is read from the fitted curve at half-maximal effect)
Method in brief: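 Viability counter-screen: KeratinoSens reporter cells, DMSO-delivered compounds, 23 h at 37 C, CellTiter-Fluor fluorescence.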

[2] = Nuclear factor erythroid 2-related factor 2/antioxidant responsive element (Nrf2/ARE) small molecule agonists: luciferase reporter gene qHTS assay in human keratinocytes (AID 1919969); also: nearly all actives have a fitted effect of over 35% in size
[3] = molecular target: KiSS-1 receptor (Homo sapiens) (UniProt Q969F8); assay: Human kisspeptin (KISS1R) small molecule agonists, calcium flux assay in KISS1R-HEK293 cells (AID 1920064; active = well fitted curve in the direction sought with a large enough effect in the repeat runs; an effect the other way counts as inactive or inconclusive)
Method in brief: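 Intracellular calcium mobilization in KISS1R-HEK293 cells was recorded by fluorescence (Ex/Em 480/540) for 3 min following compound addition to cells pre-loaded 1 h with calcium dye.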

[4] = G protein-coupled receptor (GPCR) small molecule agonists, calcium flux assay: HEK293 wild type cell line counter screen (AID 1920065)
Method in brief: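 In this agonist-mode screen, ATP is the positive control and DMSO the vehicle. Cells grow 18 h before a 1 h dye incubation at 37 C; signal is taken at Ex/Em 480/540 over 3 min.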

[5] = p53 small molecule agonists, cell-based qHTS assay with human liver microsomes: qHTS cell viability counter screen (AID 1963579); also: nearly all actives have a fitted effect of over 45% in size; also: potency is read from the fitted curve at half-maximal effect
Method in brief: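 Viability of p53RE-bla cells is measured as CellTiter-Glo luminescence following a 16 h, 37 C incubation with compound, liver microsomes from human donors and NADPH.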

[6] = p53 small molecule agonists, cell-based qHTS assay with rat liver microsomes: qHTS cell viability counter screen (AID 1963580); also: nearly all actives have a fitted effect of over 45% in size
Method in brief: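 Viability is assessed in parallel with the p53 reporter read: HCT-116 p53RE-bla cells receive compounds plus rat microsomes and NADPH (0.5 mg/mL final apiece), incubate 16 h at 37 C, and then CellTiter-Glo luminescence is recorded.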

[7] = p53 small molecule agonists, cell-based qHTS assay: qHTS cell viability counter screen (AID 1963581); also: nearly all actives have a fitted effect of over 45% in size; also: potency is read from the fitted curve at half-maximal effect
Method in brief: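 Compounds are pinned onto HCT-116 p53RE-bla cells and left 16 h at 37 C. Following the reporter FRET read, ATP is quantified by CellTiter-Glo luminescence after 30 min at room temperature.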

[8] = molecular target: 5-hydroxytryptamine receptor 2A (Homo sapiens) (UniProt P28223); assay: 5-hydroxytryptamine receptor 2A (HTR2A) small molecule antagonists, cell-based qHTS assay (AID 1963586); also: nearly all actives have a fitted effect of over 45% in size; also: potency is read from the fitted curve at half-maximal effect
Method in brief: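 Antagonist-mode intracellular calcium assay: DOI (4 nM) added after 5 min compound pre-incubation at room temperature to dye-loaded HTR2A-CHO cells. Fluorescence followed for 3 min, sampled every second.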

[9] = molecular target: 5-hydroxytryptamine receptor 2A (Homo sapiens) (UniProt P28223); assay: 5-hydroxytryptamine receptor 2A (HTR2A) small molecule agonists, cell-based qHTS assay (AID 1963587); also: nearly all actives have a fitted effect of over 30% in size; also: potency is read from the fitted curve at half-maximal effect
Method in brief: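 CHO cells stably expressing human HTR2A, plated 18 h, loaded with calcium dye 1 h at 37 C. Agonist mode: compounds added and intracellular calcium fluorescence recorded kinetically for 2 min at 1 sec intervals.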

[10] = molecular target: Muscarinic acetylcholine receptor M1 (Homo sapiens) (UniProt P11229); assay: Cholinergic receptor muscarinic 1 (CHRM1) small molecule antagonists, cell-based qHTS assay (AID 1963588); also: nearly all actives have a fitted effect of over 40% in size
Method in brief: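 CHRM1-CHO calcium-flux assay, antagonist mode. Cells were seeded 18 h, dye-loaded 1 h at 37 C and given compound for 5 min at RT, then acetylcholine was added at 50nM. FDSS fluorescence was read 3 min; 15 concentrations, three runs.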

[11] = molecular target: Muscarinic acetylcholine receptor M1 (Homo sapiens) (UniProt P11229); assay: Cholinergic receptor muscarinic 1 (CHRM1) small molecule agonists, cell-based qHTS assay (AID 1963589); also: nearly all actives have a fitted effect of over 35% in size
Method in brief: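 Stable CHRM1-CHO cells (human receptor) were incubated 18 h, dye-loaded for 1 h at 37 C and exposed to test compounds for agonist activity, with calcium-dependent fluorescence followed kinetically.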

[12] = cAMP Responsive Elements (CRE) small molecule agonists, cell-based qHTS assay (AID 1963590)
Method in brief: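 FRET-based beta-lactamase readout (LiveBLAzer B/G, 2 h RT) quantified CRE activation in HEK 293T CRE-bla cells after 3 h treatment with DMSO-dissolved compounds.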

[13] = cAMP Responsive Elements (CRE) small molecule antagonists, cell-based qHTS assay (AID 1963591; active = well fitted inhibition curve with a large enough effect in the signal ratio in the repeat runs, not every such curve was filed as active; the % refers to the signal ratio)
Method in brief: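 qHTS in CRE-bla HEK 293T cells: compound in DMSO, then 0.25 uM NKH477 (final), 3 h at 37 °C/5% CO2; beta-lactamase FRET read-out after 2 h substrate incubation.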

[14] = molecular target: Beta-2 adrenergic receptor (Homo sapiens) (UniProt P07550); assay: Adrenergic beta2 receptor (ADRB2) small molecule antagonists, cell-based qHTS assay (AID 1963592); also: series mostly up to about 92 µM; nearly all actives have a fitted effect of over 50% in size
Method in brief: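 Cells (CHO, stable ADRB2 overexpression) incubated 18-20hr at 37C; compounds added from DMSO; agonist mix (1nM isoproterenol, 100uM IBMX, 25uM Ro-20-1724) added; 0.5hr RT; d2-cAMP and anti-cAMP-cryptate added; 1hr RT; 665/615 nm read.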

[15] = molecular target: Beta-2 adrenergic receptor (Homo sapiens) (UniProt P07550); assay: Adrenergic beta2 receptor (ADRB2) small molecule agonists, cell-based qHTS assay (AID 1963593);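 also: CHO cells stably overexpressing human ADRB2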
Method in brief: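 CHO cells stably over-expressing ADRB2 were plated overnight at 37C, then dosed with compounds plus a stimulation mix containing 100uM IBMX and 25uM Ro-20-1724 for 0.5hr at room temperature. cAMP was measured by HTRF competition, 1hr.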

[16] = molecular target: D(2) dopamine receptor (Homo sapiens) (UniProt P14416); assay: Dopamine D2 receptor (DRD2) small molecule agonists, cell-based qHTS assay (AID 1963594); also: nearly all actives have a fitted effect of over 35% in size
Method in brief: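 HEK293 cells stably expressing human DRD2, pre-treated with PDE inhibitor Ro20-1724 (0.1 mM final) and compound 10 min at room temperature, then stimulated with NKH477 (200nM […]) for 30 min. cAMP read by HTRF (665/620 nm).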

[17] = molecular target: D(2) dopamine receptor (Homo sapiens) (UniProt P14416); assay: Dopamine D2 receptor (DRD2) small molecule antagonists, cell-based qHTS assay (AID 1963595; active = well fitted inhibition curve with a large enough effect in the signal ratio in the repeat runs, with a control signal flat; the % refers to the signal ratio)
Method in brief: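 Readout: HTRF cAMP, cAMP-d2 competing with cellular cAMP for anti-cAMP cryptate, read after 1 h. Cells: DRD2-HEK293. Conditions: 0.1 mM Ro20-1724, 12 nM quinpirole, 200 nM NKH477, 30 min RT.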

[18] = p53 small molecule agonists, cell-based qHTS assay with human liver microsomes (AID 1963577);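 also: p53 response element beta-lactamase reporter cells with liver microsomes plus NADPH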
Method in brief: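 HLM-supplemented p53RE-bla reporter assay: 16 h compound exposure at 37 C, microsomes and NADPH each 0.5 mg/mL final, read by fluorescence intensity.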

[19] = p53 small molecule agonists, cell-based qHTS assay with rat liver microsomes (AID 1963578)
Method in brief: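 Quantitative HTS of the Tox21 10K library: p53RE-bla cells, rat liver microsomes plus NADPH at 0.5 mg/mL final each, 16 h at 37 C, beta-lactamase fluorescence detection.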

[20] = p53 small molecule agonists, cell-based qHTS assay (AID 1963582; active = well fitted activation curve with a large enough effect in the signal ratio in the repeat runs, not every such curve was filed as active; the % refers to the signal ratio)
Method in brief: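 Agonist activity was scored from beta-lactamase FRET fluorescence in p53RE-bla cells treated 16 h at 37 C with compounds in DMSO, substrate incubation being 2 h at room temperature.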

Measured: Potency

Sequence of Beta-2 adrenergic receptor (Homo sapiens) (P07550 whole entry, looked up): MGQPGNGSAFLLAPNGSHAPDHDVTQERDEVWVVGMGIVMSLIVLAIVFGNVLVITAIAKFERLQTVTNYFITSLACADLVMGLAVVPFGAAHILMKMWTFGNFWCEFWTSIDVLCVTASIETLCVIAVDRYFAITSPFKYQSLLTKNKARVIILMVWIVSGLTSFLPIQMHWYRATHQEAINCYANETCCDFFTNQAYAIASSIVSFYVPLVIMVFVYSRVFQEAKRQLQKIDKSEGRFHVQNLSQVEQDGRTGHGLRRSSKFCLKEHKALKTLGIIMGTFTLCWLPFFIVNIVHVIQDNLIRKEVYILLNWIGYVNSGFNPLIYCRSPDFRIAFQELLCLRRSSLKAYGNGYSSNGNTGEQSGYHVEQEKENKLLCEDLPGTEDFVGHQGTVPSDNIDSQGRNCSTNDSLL
Sequence of KiSS-1 receptor (Homo sapiens) (Q969F8 whole entry, looked up): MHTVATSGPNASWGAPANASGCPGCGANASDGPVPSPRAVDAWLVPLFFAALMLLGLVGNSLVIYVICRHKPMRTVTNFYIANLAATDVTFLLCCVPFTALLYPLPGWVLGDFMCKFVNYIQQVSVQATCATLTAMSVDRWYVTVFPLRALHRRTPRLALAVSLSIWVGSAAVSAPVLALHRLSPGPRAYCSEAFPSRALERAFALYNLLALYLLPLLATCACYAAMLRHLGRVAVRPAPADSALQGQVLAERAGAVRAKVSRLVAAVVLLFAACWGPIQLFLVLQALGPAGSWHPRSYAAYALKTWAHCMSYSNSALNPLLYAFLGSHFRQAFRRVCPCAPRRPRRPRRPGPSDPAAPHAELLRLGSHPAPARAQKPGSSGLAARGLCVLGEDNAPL
Sequence of 5-hydroxytryptamine receptor 2A (Homo sapiens) (P28223 whole entry, looked up): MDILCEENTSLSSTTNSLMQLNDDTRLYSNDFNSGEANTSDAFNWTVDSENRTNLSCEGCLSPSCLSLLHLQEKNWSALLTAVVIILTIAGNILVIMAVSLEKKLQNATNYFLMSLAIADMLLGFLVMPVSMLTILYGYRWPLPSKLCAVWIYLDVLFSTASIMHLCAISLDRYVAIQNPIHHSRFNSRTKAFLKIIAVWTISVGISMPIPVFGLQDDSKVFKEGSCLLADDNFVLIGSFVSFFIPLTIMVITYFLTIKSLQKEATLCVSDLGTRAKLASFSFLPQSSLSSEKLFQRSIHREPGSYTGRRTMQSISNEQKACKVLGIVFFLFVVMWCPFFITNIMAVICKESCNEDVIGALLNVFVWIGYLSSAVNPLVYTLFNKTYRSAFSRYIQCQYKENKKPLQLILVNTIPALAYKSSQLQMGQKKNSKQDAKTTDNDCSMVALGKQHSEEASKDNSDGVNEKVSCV
Sequence of D(2) dopamine receptor (Homo sapiens) (P14416 whole entry, looked up): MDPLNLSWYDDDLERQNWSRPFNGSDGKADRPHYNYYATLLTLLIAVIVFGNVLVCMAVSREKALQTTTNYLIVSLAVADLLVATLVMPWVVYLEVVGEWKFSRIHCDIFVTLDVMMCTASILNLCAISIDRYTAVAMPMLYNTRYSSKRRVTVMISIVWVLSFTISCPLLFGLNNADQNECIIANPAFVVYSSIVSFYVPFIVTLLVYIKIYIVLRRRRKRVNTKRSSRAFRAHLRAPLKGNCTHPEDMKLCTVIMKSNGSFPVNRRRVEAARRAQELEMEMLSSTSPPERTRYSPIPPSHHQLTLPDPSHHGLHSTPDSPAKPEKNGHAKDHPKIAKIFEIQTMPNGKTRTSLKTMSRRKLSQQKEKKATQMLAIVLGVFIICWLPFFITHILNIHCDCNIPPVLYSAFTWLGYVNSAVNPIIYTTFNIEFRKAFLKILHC
Sequence of Muscarinic acetylcholine receptor M1 (Homo sapiens) (P11229 whole entry, looked up): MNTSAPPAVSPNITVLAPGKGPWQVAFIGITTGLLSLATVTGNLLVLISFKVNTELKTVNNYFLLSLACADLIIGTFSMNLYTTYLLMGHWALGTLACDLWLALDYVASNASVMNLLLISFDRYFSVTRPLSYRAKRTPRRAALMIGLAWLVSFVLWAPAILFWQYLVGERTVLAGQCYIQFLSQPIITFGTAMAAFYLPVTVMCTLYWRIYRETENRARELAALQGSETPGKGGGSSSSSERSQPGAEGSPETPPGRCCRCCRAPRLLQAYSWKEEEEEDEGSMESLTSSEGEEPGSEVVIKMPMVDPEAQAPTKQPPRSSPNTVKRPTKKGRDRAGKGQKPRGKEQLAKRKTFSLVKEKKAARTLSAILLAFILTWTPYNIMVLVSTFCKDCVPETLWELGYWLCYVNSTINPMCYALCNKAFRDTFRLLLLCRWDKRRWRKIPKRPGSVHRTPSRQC

CCOc1ccc(OCC)c(Cl)c1
inactive: [1] | [2] | [3] | [4] | [5] | [6] | [7] | [8] | [9] | [10] | [11] | [12] | [13] | [14] | [15] | [16] | [17]

Brc1cc(Br)c(Oc2cc(Br)c(Br)cc2Br)cc1Br
inactive: [1] | [2] | [3] | [4] | [5] | [6] | [7] | [8] | [9] | [10] | [11] | [12] | [13] | [14] | [16] | [17]

Cc1cc2c(C(C)C)c(O)c(O)c(C=O)c2c(O)c1-c1c(C)cc2c(C(C)C)c(O)c(O)c(C=O)c2c1O
active: [1] 10.6 µM | [7] 11.2 µM
inactive: [2] | [3] | [4] | [18] | [19] | [10] | [11] | [14] | [16]

O=C(NO)C1(NS(=O)(=O)c2ccc(Oc3ccc(F)cc3)cc2)CCOCC1
inactive: [1] | [2] | [3] | [4] | [5] | [6] | [7] | [8] | [9] | [10] | [11] | [12] | [13] | [14] | [16] | [17]

Cc1coc2ccccc2c1=O
inactive: [1] | [2] | [3] | [4] | [19] | [5] | [6] | [7] | [20] | [8] | [11] | [12] | [13] | [14] | [15] | [16]

CCCCCCOC(=O)NC(=N)c1ccc(NCc2nc3cc(C(=O)N(CCC(=O)OCC)c4ccccn4)ccc3n2C)cc1
inactive: [1] | [2] | [3] | [4] | [18] | [19] | [5] | [6] | [9] | [10] | [11] | [14] | [15] | [16] | [17]

CCCCCCOc1cc(C)c(O)c(C)c1C
inactive: [2] | [3] | [4] | [18] | [19] | [20] | [10]
active: [1] 31 µM | [5] 26 µM | [8] 19 µM | [9] 39.4 µM

CC(C)C[C@H](NC(=O)CNC(=O)[C@H](Cc1ccc(O)cc1)NC(=O)[C@H](CO)NC(=O)[C@H](Cc1c[nH]c2ccccc12)NC(=O)[C@H](Cc1cnc[nH]1)NC(=O)[C@@H]1CCC(=O)N1)C(=O)N[C@@H](CCCN=C(N)N)C(=O)N1CCC[C@H]1C(=O)NCC(N)=O (stereo in doubt)
inactive: [1] | [2] | [3] | [4] | [18] | [19] | [7] | [20] | [12] | [13] | [14] | [15] | [16] | [17]

C=CC(=O)[O-].C=CC(=O)[O-].[Zn+2]
inactive: [1] | [2] | [3] | [4] | [19] | [5] | [6] | [7] | [20] | [9] | [10] | [11] | [12] | [13] | [14] | [16] | [17]

CCCCC(=O)O[C@]1(C(=O)CO)[C@@H](C)C[C@H]2[C@@H]3CCC4=CC(=O)C=C[C@]4(C)[C@@]3(F)[C@@H](O)C[C@@]21C
inactive: [1] | [2] | [3] | [4] | [19] | [6] | [7] | [20] | [8] | [10] | [11] | [14] | [16] | [17]

CCCC(C)CC (centres undefined)
inactive: [1] | [2] | [3] | [4] | [19] | [5] | [6] | [20] | [8] | [9] | [11] | [12] | [13] | [14] | [16]

COCC(=O)O[C@]1(CCN(C)CCCc2nc3ccccc3[nH]2)CCc2cc(F)ccc2[C@@H]1C(C)C
active: [1] 23.7 µM | [8] 5.16 µM
inactive: [2] | [3] | [4] | [18] | [5] | [9] | [10] | [11] | [14] | [16] | [17]

CN1C[C@H]2c3ccccc3Oc3ccc(Cl)cc3[C@@H]2C1
active: [9] 23.9 µM
inactive: [1] | [2] | [3] | [4] | [19] | [5] | [6] | [7] | [11] | [12] | [16]

CCC[C@@H]1C[C@@H](C(=O)N[C@@H]([C@H]2O[C@H](SC)[C@H](O)[C@@H](O)[C@H]2O)[C@@H](C)O)N(C)C1
inactive: [1] | [2] | [3] | [4] | [19] | [5] | [6] | [7] | [20] | [12] | [13] | [14] | [15] | [16] | [17]

N[C@@H](CS)C(=O)O
inactive: [1] | [2] | [3] | [4] | [19] | [5] | [6] | [7] | [20] | [8] | [9] | [10] | [11] | [12] | [13] | [14] | [16] | [17]

Cc1cc2cc3c(C)cc(=O)oc3c(C)c2o1
inactive: [1] | [2] | [3] | [4] | [19] | [5] | [6] | [7] | [20] | [12] | [13] | [14] | [16] | [17]

— PubChem BioAssay (Tox21)
